Source: PubChem BioAssay (NCI)
About 83,000 compounds went through this panel and 20% of them were active in at least one assay; those are over-represented in the sample as a whole.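 Testing used 96-well plates and a 48-hour single-concentration exposure. Example: -40 means 40% of the starting cells died.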 A number with no mark means an inactive call. Active and inactive are the calls of the source. How the source made its calls: active means growth percent below 10; inactive means the rest.

Columns and labels:
Experiment in all cases: NCI-60 one-dose screen, 48 h (100 = growth as untreated, 0 = no growth, -100 = all killed)
Details in all cases: 10 µM
RPMI-8226 leukemia = system: RPMI-8226 leukemia
OVCAR-8 ovarian = system: OVCAR-8 ovarian
OVCAR-5 ovarian = system: OVCAR-5 ovarian
OVCAR-4 ovarian = system: OVCAR-4 ovarian
SK-OV-3 ovarian = system: SK-OV-3 ovarian
IGROV1 ovarian = system: IGROV1 ovarian
OVCAR-3 ovarian = system: OVCAR-3 ovarian
HS 578T breast = system: HS 578T breast
NCI/ADR-RES ovarian = system: NCI/ADR-RES ovarian
T-47D breast = system: T-47D breast
BT-549 breast = system: BT-549 breast
MDA-MB-435 melanoma = system: MDA-MB-435 melanoma
SW-620 colon = system: SW-620 colon
MCF7 breast = system: MCF7 breast
HCT-116 colon = system: HCT-116 colon
HCC-2998 colon = system: HCC-2998 colon
KM12 colon = system: KM12 colon

Structure (SMILES)	growth (RPMI-8226 leukemia)	growth (OVCAR-8 ovarian)	growth (OVCAR-5 ovarian)	growth (OVCAR-4 ovarian)	growth (SK-OV-3 ovarian)	growth (IGROV1 ovarian)	growth (OVCAR-3 ovarian)	growth (HS 578T breast)	growth (NCI/ADR-RES ovarian)	growth (T-47D breast)	growth (BT-549 breast)	growth (MDA-MB-435 melanoma)	growth (SW-620 colon)	growth (MCF7 breast)	growth (HCT-116 colon)	growth (HCC-2998 colon)	growth (KM12 colon)
COc1cc(/C=C/C(=O)c2ccc(Cl)cc2)ccc1OS(=O)(=O)c1ccc(C)cc1	-16.7% (active)	83.8%	111%	92.5%	96.8%	97.9%	80.7%	129%	81.4%	76.8%	134%	81.2%	6.82% (active)	11.2%	12.9%	112%	81.2%
O=C(N/N=C\c1cc(Cl)ccc1[N+](=O)[O-])c1ccco1	109%	101%	118%	105%	130%	127%	107%	100%	100%	83.7%	101%	100%	102%	57%	113%	103%	102%
COc1cc(C2CC(c3ccc(Nc4ccnc5cc(Cl)ccc45)cc3)=NN2c2ccc(Cl)cc2)cc(OC)c1OC (stereo not drawn)	44.7%	53.8%	80.6%	69.7%	79.2%	57.5%	38%	61.6%	29.6%	41.3%	68.4%	8.05% (active)	39.4%	29.4%	46.6%	55.4%	30.5%
CCCCCCCNc1nc(C=O)ncc1-c1ccc(C(F)(F)F)cc1	84%	102%	103%	110%	96.5%	89.8%	97.6%	107%	90.1%	81.6%	99.7%	100%	98%	83.5%	98.3%	104%	91.2%
O=C(O)c1ccc(Cl)cc1Nc1ccc(F)cc1	88.6%	74.1%	81%	38%	70.9%	119%	6.97% (active)	94.3%	91.3%	78.7%	32.5%	83.2%	94.6%	76.7%	72.8%	81.9%	74.5%
COc1ccc(-c2nsc3c2NC(=O)CC3c2ccc(F)cc2)cc1 (stereo not drawn)	39.6%	46.1%	40.3%	90.8%	35.2%	56.2%	23.9%	66.6%	5.04% (active)	22.2%	28%	-56.1% (active)	21.4%	22%	19.5%	56.7%	22.2%
N=c1c2c(-c3ccccc3)c(-c3ccccc3)n(Cc3ccccc3)c2ncn1CCCO	18.7%	32.5%	55.6%	35.7%	70.7%	8.33% (active)	8.78% (active)	46%	42.9%	65.9%	88.5%	34.2%	21.6%	2.77% (active)	13.3%	64.3%	29.9%
CCN(CC)CCSCCN(CC)CC	105%	101%	94.3%	96.4%	98.9%	109%	108%	106%	108%	94%	105%	101%	99.2%	99.1%	107%	119%	107%
O=C(C[P+](c1ccccc1)(c1ccccc1)c1ccccc1)C[P+](c1ccccc1)(c1ccccc1)c1ccccc1	-40.6% (active)	-42.1% (active)	-94.9% (active)	-55.8% (active)	-3.83% (active)	-69.3% (active)	-92.9% (active)	-5.42% (active)	1.56% (active)	-45.2% (active)	-89.2% (active)	-80.6% (active)	-71.9% (active)	-69.8% (active)	-93.3% (active)	-83.9% (active)	-75.5% (active)
